# Assay outcomes from PubChem.
# Marburg entry inh: qHTS for inhibitors of binding or entry into cells for Marburg Virus. Marburg virus pseudotyped entry inhibition, cell reporter. Potency, µM (highest dose often 37.8 µM), for inactives: top-dose activity change, negative = inhibition, most hits filed as inhibitors. 300,000 compounds, 1.8% hits; calls by dose curve; tested in HEK293 cells; further: potency means the concentration at half of the fitted maximal effect; on the % scale 0 is the no-effect control and ±100 the full control effect
# HCV inhibitor: qHTS Assay for Inhibitors of Hepatitis C Virus (HCV) | Huh7.5.1 HCVcc-Cre infection, luciferase reporter, 44 h | Potency, µM (highest dose often 41.8 µM), without a hit: top-dose activity change, negative = inhibition, actives largely listed as inhibitors | 340,000 compounds, 3.4% hits; active means well fitted inhibition curve with a large enough effect; inconclusive means small, poorly fitted or top-dose-only effect, or another doubt; inactive means no such curve, though single readings can be large or run the other way; further: potency means the concentration at half of the fitted maximal effect; on the % scale 0 is the no-effect control and ±100 the full control effect
#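 After 44 h co-culture of compound, cells and HCVcc-Cre (~0.5 moi), substrate is added for 15 min at room temperature and luciferase measured over 15 sec. Cells were seeded at 1,000/well and pre-cultured 4 h.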
# FMDV antiviral: High Throughput Screening for Foot and Mouth Disease Virus Antivirals; FMDV antiviral cell-based qHTS; Potency, µM (highest dose often 57.9 µM), without a hit: at the top dose activity change, negative = inhibition, hits mostly inhibitors; 410,000 compounds, 1.2% hits; calls by dose curve; tested in HEK293T cells; further: read-out not given here; potency means the concentration at half of the fitted maximal effect; on the % scale 0 is the no-effect control and ±100 the full control effect; nearly all actives have a fitted effect of over 45% in size
# SARS PLP yeast: qHTS of Yeast-based Assay for SARS-CoV PLP. S. cerevisiae expressing SARS-CoV PLpro, growth rescue. Potency, µM (highest dose often 32.9 µM), without a hit: at the top dose activity, positive = growth rescue, most hits filed as activators. 330,000 compounds, 0.19% hits. AID 485353, 2010; calls by dose curve; further: potency means the concentration at half of the fitted maximal effect; 0% is about no effect; nearly all actives have a fitted effect of over 55% in size
# LASV entry inh: qHTS for Inhibitors of binding or entry into cells for Lassa Virus | Lassa virus pseudotype entry inhibition, cell reporter | 300,000 compounds, 1.2% hits | AID 540256, 2011 | Potency, µM (doses to about 37.9 µM), for inactives: at the highest dose activity change, negative = inhibition, hits mostly inhibitors; calls by dose curve; tested in HEK293 cells; further: potency means the concentration at half of the fitted maximal effect; on the % scale 0 is the no-effect control and ±100 the full control effect; nearly all actives have a fitted effect of over 50% in size
# HCMV inh: qHTS Assay for inhibitors of the human cytomegalovirus (HCMV); HFF cells, HCMV-luciferase reporter, 72 h; active compounds read low; activity change, negative = inhibition, % at 57.5 µM; 410,000 compounds, 4.5% hits; in the data active means activity change below about -60%; inconclusive means no clear call, values can overlap the other calls; inactive means above about -39%; further: on the % scale 0 is the no-effect control and ±100 the full control effect
#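 Luciferase read-out from HCMV-luciferase-infected HFFs (MOI 1 PFU/cell) 72 h post infection at 37C; compounds added after 16 h cell attachment; activity normalized between buffer-only basal and Salinomycin (10uM) inhibitor controls.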
# Active calls of the source: *; ? = inconclusive; / = no result given; [ ] = another dose, or the depositor's remark. This is a sample that favours compounds with a hit; in the whole collection about 8% have one here.
SMILES,Marburg entry inh,HCV inhibitor,FMDV antiviral,SARS PLP yeast,LASV entry inh,HCMV inh
CC(=O)CCc1c(C)nc2ccc(C)cc2c1Cl,9%[46.1 µM],-12%,23%,-2%,-5%,-80*
NC(=O)c1nsc(C(=O)N(Cc2ccc(F)cc2)C(C(=O)NCC2CCCO2)c2ccc(F)cc2)c1N (stereo not given),11µM*,-13%,16%,14%,-8%,-2
COc1ccccc1NC(=S)Nc1cccc2cnccc12,?,10µM*,?,-4%,-2%,-79*
Cc1cccc(C(=O)NC(=S)NNC(=O)c2cccs2)c1,1%,1%,-12%,-35%,9%,?
COc1ccccc1C(=O)N/N=C/c1ccc2c(c1)OCO2,?,3%,49%,-5%,?,91
COC(=O)c1cc(S(=O)(=O)N2CCN(c3ccc(OC)cc3)CC2)c[nH]1,/,/,-8%,/,1%[46.1 µM],-21
CCCCC(C)(C)[C@H](O)/C=C/[C@H]1[C@H](O)CC(=O)[C@@H]1C/C=C\CCCC(=O)O,/,/,-13%[6.7 µM],/,/,/
CC(=O)c1ccc2c(c1)N(Cc1ccc3ccccc3c1)C(=O)C(C)S2 (stereo not given),/,/,-11%,/,/,-2
COC(=O)c1ccc(CNC(=O)c2ccc(S(=O)(=O)N(C)c3ccccc3OC)cc2)cc1,/,8.9µM*,-25%,-4%[6.58 µM],/,-13
Cc1nn(Cc2cccc(C(=O)Nc3ccn(Cc4ccccc4F)n3)c2)c(C)c1[N+](=O)[O-],?,16%,-28%,1%,13%,26
CCC(C)NC(=O)Cn1c(=O)n(Cc2ccc(C(=O)NCc3ccc(C)cc3)cc2)c(=O)c2ccccc21 (stereo not given),5%[46.1 µM],/,0%,/,-17%[46.1 µM],-79*
COC(=O)C(c1ccccc1)(c1cn(C)c2c(C)cccc12)C(Nc1ccccc1)c1ccccc1 (stereo not given),/,/,/,/,/,-17
CN1C[C@@H]2[C@@H]3C(=O)N(Cc4ccccc4)C(=O)[C@@H]3[C@](Cc3ccccc3)(C1=O)N2C(=O)c1ccc(C(C)(C)C)cc1,/,?,?,/,/,-98*
CCN(CC)C(=O)CSc1nc2cc3c(cc2c(=O)n1CCCC(=O)NCc1ccc(OC)cc1)OCO3,?,?,-2%,2%,?,-14
CC(O)[C@H]1CNCCN1CC1(c2ccccc2)CC1 (stereo not given in full),/,21%,-8%,4%,/,13
O=C(O)c1cccnc1Nc1ccc(Cl)cc1,?,5%,18%,5%,?,-72*
CC1CCN(C(=O)COC(=O)Cn2cnc3ccccc32)CC1,?,13%,-6%,20%,-13%,-67*
Cc1c(Cl)cccc1NC(=O)Cn1cnc2nc3c(cc2c1=O)CCCC3,/,/,-14%,/,15%[46.1 µM],23
O=C(/C=C/c1ccccc1)NCCCNC(=O)/C=C/c1ccccc1,-1%[46.1 µM],12%,5%,0%,13%,-17
Cc1cc(NC(=O)C2CC(=O)N(c3ccccc3Cl)C2)no1 (stereo not given),1%[46.1 µM],-4%,-7%,2%,-8%,-20
CCOC(=O)c1sc2ccccc2c1OC(=O)c1ccc(C)cc1,-26%,14%,15%,-7%,4.5µM*,/
O=C(Cc1cn2ccsc2n1)OCc1ccccc1,7.1µM*,8%,15%,-3%,5µM*,8
COc1ccc(C(=O)N2CC(=O)Nc3ccc(C)cc3C2c2ccccc2)cc1OC (stereo not given),?,/,-13%,/,-26%[46.1 µM],18
Cc1ccc(CSc2nc3ccc(NC(=O)C(C)C)cc3s2)cc1,?,/,1%,/,-27%[46.1 µM],-13
FC(F)(F)c1cccc(N2CCN(C(=S)NC3CCCC3)CC2)c1,?,32µM*,20µM*,-12%,-26%,-29
SMILES,Marburg entry inh,HCV inhibitor,FMDV antiviral,SARS PLP yeast,LASV entry inh,HCMV inh
CC(C)Cc1nc(N2CCN(C(=O)c3ccco3)CC2)c(C#N)c2c1CCCC2,/,10µM*,?,-57%,/,0
COc1cc2c(cc1OC)[C@@H]1O[C@](CCCCN3C(=O)c4ccccc4C3=O)(C2)Oc2cc(C)n(Cc3ccccc3)c(=O)c21,-3%[14.2 µM],/,/,/,/,/
Nc1nc(-c2ccccc2)cc(-c2ccccc2O)n1,-26%,1%,/,-10%,-1%,-96*
O=C(Nc1ccc(Cl)cc1)Nc1cccc(C(=O)O)c1,0.92µM*,19%,8.9µM*,-1%,0.33µM*,16
COC(=O)N1C2CC(=O)O[C@H]3c4cc5c(cc4[C@]1(C)[C@@]3(Br)c1ccccc12)OCO5,8%[14.2 µM],/,/,/,/,/
COc1cccc(/C=N/NC(=O)CSc2nnc(C)n2-c2ccccc2)c1O,?,3%,21%,6%,?,16
COc1cccc(-c2nc(CS(=O)(=O)CC(=O)NC3CCCC3)c(C)o2)c1,?,?,?,24%,4%[46.1 µM],-21
Cc1ccn2c(=O)c(C(=O)NC(C)c3ccccc3)c(O)nc2c1 (stereo not given),?,/,-2%,/,/,-70*
COc1ccc2[nH]c(=O)c(CN(CCO)S(=O)(=O)c3ccc(C)cc3)cc2c1,/,-17%,5%,0%,/,-30
CC(=O)N(C1=C(N2CCOCC2)C(=O)c2ccccc2C1=O)c1ccc(C(=O)O)cc1,/,13%,?,0%,/,-34
CC(=O)c1c(C)[nH]c(C(=O)N2CCN(S(=O)(=O)c3ccc(C)cc3C)CC2)c1C,/,-11%,-26%,1%,/,8
O=C(CN1CCCC1)Nc1ccc(OCc2ccccc2)cc1,/,10µM*,20%,-1%,/,46
Oc1c(N=NC(=S)Nc2ccccc2F)c2ccccc2n1Cc1ccccc1,/,?,-19%,-1%,/,-20
N#CCCn1cc(C(=O)Nc2ccc([N+](=O)[O-])cc2)c(-c2ccc3c(c2)OCCO3)n1,11%,-13%,26%,-12%,?,-67*
COc1ccc(-c2cc(C(=O)Oc3cccc(C)c3)c3ccccc3n2)cc1,?,/,3%,/,?,10
CSCCC(NS(=O)(=O)Cc1ccccc1)C(=O)NNc1ccccc1 (stereo not given),/,/,-10%,/,/,-27
COc1cccc(-c2cc(C(=O)N3CCOCC3)no2)c1,10µM*,14%,-1%,1%,-21%[46.1 µM],66
O=C(O)c1cccc(N2C(=O)/C(=C/c3ccc([N+](=O)[O-])cc3)C=C2c2ccccc2)c1,/,5%,13µM*,1%,/,7
C/C=C\c1ccccc1OCc1ccc(C(=O)O)o1,11%[46.1 µM],/,/,/,/,/
Cc1ccc(-c2csc3ncnc(SCC(N)=O)c23)cc1,-21%[46.1 µM],?,-26%,-2%,-25%,-28
